# In the library only some 1.4% were active in any assay of this set; here they are far more common.
# TNF death inh: inhibitors of TNF-alpha induced necroptosis in Jurkat FADD-/- cells | AID 463075 | Jurkat FADD-/- TNF necroptosis rescue, ATP luminescence, 24 h; 0 = TNF only, 100 = no-TNF cells | activation (protection from cell death), % at 10 µM | hit rate 0.068% among 220,000;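 active = activation, meaning protection from cell death, of at least 50% relative to plate controls; inactive = activation below 50%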;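 also: necroptosis triggered by 40 ng/mL TNF-alpha added together with compound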
# V-ATPase pHluor: alters yeast V-ATPase proton transport; hit rate 0.37% among 350,000; S. cerevisiae, pHLuorin cytosolic pH fluorescence; response, % at 10 µM; in the data active = response mostly above about 7.3%, no sharp cut-off; inactive = mostly below about 5.4%; also: actives read high
# zVAD death inh: blocks zVAD induced death of L929 cells; L929 zVAD necroptosis rescue, ATP luminescence, 24 h; with zVAD 60 µM; viability rescue, % at 10 µM; hit rate 0.38% among 220,000;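 active = activation, scaled between plate controls, above about 75%, limit read from the data; inactive = activation under that limit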;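 also: 0% = zVAD with DMSO and 100% = DMSO alone without zVAD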
# Wee1 stabilizer: blocks degradation of human Wee1 kinase; P30291; HeLa Luc-Wee1K328M stability, luciferase luminescence; 100% = proteasome inhibitor MG132 effect; reporter increase, % at 5 µM; hit rate 1.2% among 220,000; AID 1321;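 active = activation above the mean of all tested compounds plus 3 SD, set per screening run, cut at about 8.8% in these data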;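 also: cells exposed to compound for 20 h before luminescence read; 0% = DMSO alone and 100% = MG132 at 30 µM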
# Target sequence (P30291 whole entry K328M): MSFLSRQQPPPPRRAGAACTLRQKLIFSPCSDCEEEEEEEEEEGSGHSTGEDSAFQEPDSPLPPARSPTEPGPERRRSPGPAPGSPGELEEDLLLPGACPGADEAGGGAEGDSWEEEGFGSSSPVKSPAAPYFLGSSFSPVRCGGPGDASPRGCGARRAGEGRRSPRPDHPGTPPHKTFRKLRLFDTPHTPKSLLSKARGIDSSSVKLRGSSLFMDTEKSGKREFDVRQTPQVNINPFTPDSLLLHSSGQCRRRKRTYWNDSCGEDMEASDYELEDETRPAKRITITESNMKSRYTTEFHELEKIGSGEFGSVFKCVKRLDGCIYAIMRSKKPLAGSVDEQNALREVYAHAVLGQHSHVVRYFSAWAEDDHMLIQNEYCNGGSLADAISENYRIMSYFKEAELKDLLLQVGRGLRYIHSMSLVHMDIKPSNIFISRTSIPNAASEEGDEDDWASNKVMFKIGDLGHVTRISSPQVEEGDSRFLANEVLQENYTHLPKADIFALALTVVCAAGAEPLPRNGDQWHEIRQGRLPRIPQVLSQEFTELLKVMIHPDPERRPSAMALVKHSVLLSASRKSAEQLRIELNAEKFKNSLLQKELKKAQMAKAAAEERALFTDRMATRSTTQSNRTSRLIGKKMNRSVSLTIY
# HSV augment: increases HSV replication in cells | HSV replication augmentation in cells, fold increase | maximum fold increase | hit rate 0.005% among 220,000 | AID 1956; in the data active = maximum fold increase above about 1.5; tested in PC3 cells
# V-ATPase pH SP: modulates yeast V-ATPase proton transport; shares compounds with V-ATPase pHluor; S. cerevisiae pHLuorin cytosolic pH; response, % at 10 µM; hit rate 2% among 980; AID 602197; in the data active = response above about 24%;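 also: plate controls were vehicle wells for no effect and positive control wells for full effect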
# An asterisk follows results filed as active; i = inactive; / = no result given.
SMILES,TNF death inh,V-ATPase pHluor,zVAD death inh,Wee1 stabilizer,HSV augment,V-ATPase pH SP
CC(C)[C@H](NC(=O)c1ccc(F)cc1)C(=O)NC1=NCCS1,1,-2,1,0,i,0
CCOC(=O)c1nc2ccccc2c(=O)[nH]1,2,-1,1,1,i,-1
O=S1(=O)N(Cc2ccccc2F)CCCN1Cc1c(F)cccc1Cl,/,9.6*,/,/,/,0
COC(=O)c1ccccc1NC(=O)Nc1c(C)n(C)n(-c2ccccc2)c1=O,/,-2,/,/,/,/
Cc1nn(C)c(C(=O)N/N=C/c2cccnc2)c1Br,/,4,/,/,/,/
CC(C)(/C=N/NC(=O)CSCc1ccc(Cl)cc1)CCC#N,2,-1,2,-3,i,/
C[n+]1cc[nH]c1SCC(=O)c1ccc(Cl)cc1,2,7.5*,1,1,i,4
CC(C)C(=O)Nc1ccc(-c2nnc(-c3ccccc3)o2)cc1,/,0,/,/,/,/
COc1ccc(C(=O)N2CCN(Cc3nc(CC4CC4)no3)CC2)cc1,0,1,0,-3,i,/
CN(C)S(=O)(=O)c1cccc(NC(=O)c2ccc3nccnc3c2)c1,-2,1,1,-1,i,/
Cc1cc(C(=O)OCC(=O)Nc2sc3c(c2C#N)CCC(C)C3)c2ccccc2n1 (stereo not drawn),2,13*,1,-2,i,-3
O=C(CNC(=O)c1ccc(Cl)c([N+](=O)[O-])c1)OC1CCCCC1=O (stereo not drawn),/,-3,/,/,/,/
CCOC(=O)c1n[nH]c2ccccc12,-1,4,4,-3,/,-4
O=C(CSc1ccc([N+](=O)[O-])cc1)NCC1CCCCC1,4,2,52,-3,i,/
Cc1ccc(NC(=O)CSc2ncccn2)cc1S(=O)(=O)N1CCCCC1,/,0,/,/,/,/
Cn1cccc1CC(=O)NNC(=S)Nc1ccc(Cl)cc1Cl,1,16*,0,2,i,-1
CCOc1ccc2nc(N3CCC(C(=O)N4CCN(C(=O)c5ccco5)CC4)CC3)sc2c1,-1,12*,-1,2,i,4
CCN(CC)c1ccc(C2C(C(=O)Nc3ccccn3)=C(C)NC3=C2C(=O)CC(C)(C)C3)cc1 (stereo not drawn),0,17*,0,-2,i,-1
CCOC(=O)/C(C#N)=C1\C(=O)N(Cc2ccccc2)c2ccccc21,-4,10*,1,4,i,6
CCn1cnc2cc([N+](=O)[O-])ccc21,1,-2,3,-2,i,/
Cc1n[nH]c(=S)n1-c1ccc(Cl)cc1,-1,-2,8,0,i,-2
CCN(CC(=O)Nc1ccc2c(c1)OCCO2)C(=O)CN1C(=O)NC(C)(c2ccc(C)cc2)C1=O (stereo not drawn),/,-2,/,/,/,/
Cc1nn(CC#N)c(=O)n1-c1ccc(Cl)cc1,3,1,3,2,i,-4
Cc1cccc2c1CCCC2=O,/,12*,/,/,/,-4
O=C(N/N=C/c1ccc(O)cc1O)c1ccncc1,/,6.8*,/,/,/,-2
SMILES,TNF death inh,V-ATPase pHluor,zVAD death inh,Wee1 stabilizer,HSV augment,V-ATPase pH SP
N#CC(C(=O)OC1CCCCC1)c1nc2ccccc2nc1N1CCCCC1 (stereo not drawn),-1,/,0,-1,i,/
O=C(Cn1c(CO)nc2ccccc21)NCCc1ccccc1,1,8.1*,9,-4,i,1
CC(CS(=O)(=O)c1ccc2ccccc2c1)N1CCN(C2CCCCC2)CC1 (stereo not drawn),0,/,0,1,/,/
O=C(NCC1CCCO1)c1ccc(/C=N/O)nc1 (stereo not drawn),0,1,2,-3,i,/
Cc1ccc(Nc2c([N+](=O)[O-])c(=O)oc3ccccc23)cc1C,0,0,5,-1,i,/
COc1ccc(C(=S)N2CCN(C)CC2)cc1Br,1,8.0*,1,4,i,-1
COCCCNC(=O)C(Cc1ccccc1)NS(=O)(=O)c1ccc2c(c1)c(=O)n(C)c(=O)n2C (stereo not drawn),2,16*,0,-2,i,-2
COc1ccc(N2C(=NC(=O)C3CCCCC3)SC3CS(=O)(=O)CC32)cc1 (stereo not drawn),/,8.0*,/,/,/,1
N#Cc1c(C(F)(F)F)cc(-c2cccs2)nc1SCc1cccnc1,-14,7.7*,1,-1,i,-27
COc1cccc2c1nc(C)c1cc(C)oc12,-3,11*,0,4,i,-4
CC(=O)c1c(C)[nH]c(C(=O)COC(=O)COc2ccccc2F)c1C,/,12*,/,/,/,-1

# Screens deposited in PubChem BioAssay by several laboratories.
